Consider 17 molecules from PubChem BioAssay (EPA / NIEHS).

Inconclusive results are not listed. The source made the active and inactive calls. How the source made its calls, unless noted: active means hit-call score of the fitted dose curve at least 0.9, where 1 is the maximum; inactive means score below 0.9.

For test [1], the target named is Estrogen receptor (Homo sapiens) (UniProt P03372). In words: CCTE_Deisenroth_AIME_96WELL_LUC_Active: CCTE's 96-well Estrogen Receptor Transactivation Assay with AIME metabolic competence (ERTA luciferase; metabolism positive), Deisenroth Lab (AID 2284023; active means hit-call score of the fitted dose curve at least 0.9, where 1 is the maximum). The method, boiled down: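 Chemicals pre-incubated 2 h with alginate-immobilized phenobarbital/beta-naphthoflavone-induced male Sprague Dawley rat liver S9, then medium transferred to VM7Luc4E2 cells for 24 h luciferase read-out. 10-point series 0.002 - 200 uM; fitted relative to 17beta-estradiol.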
Estrogen receptor (Homo sapiens), sequence (P03372 whole entry, looked up): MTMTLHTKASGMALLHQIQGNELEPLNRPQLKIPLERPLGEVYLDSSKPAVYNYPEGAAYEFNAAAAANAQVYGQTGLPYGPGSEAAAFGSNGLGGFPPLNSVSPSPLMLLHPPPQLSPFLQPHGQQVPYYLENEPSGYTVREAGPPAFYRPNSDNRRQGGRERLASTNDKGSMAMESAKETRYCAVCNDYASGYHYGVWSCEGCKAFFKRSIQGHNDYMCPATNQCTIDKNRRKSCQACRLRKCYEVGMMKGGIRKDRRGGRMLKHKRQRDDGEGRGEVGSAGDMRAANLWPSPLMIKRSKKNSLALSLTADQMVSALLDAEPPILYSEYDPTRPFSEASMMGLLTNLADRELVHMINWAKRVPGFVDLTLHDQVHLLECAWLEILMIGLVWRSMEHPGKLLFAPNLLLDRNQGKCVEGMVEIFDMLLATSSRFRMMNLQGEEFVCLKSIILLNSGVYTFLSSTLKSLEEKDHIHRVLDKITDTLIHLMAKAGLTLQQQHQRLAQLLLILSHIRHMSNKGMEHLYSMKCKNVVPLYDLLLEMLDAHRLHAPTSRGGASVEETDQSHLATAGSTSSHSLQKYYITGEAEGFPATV

The target is the same in test [2]. In words: CCTE_Deisenroth_AIME_96WELL_LUC_Inactive: CCTE's 96-well Estrogen Receptor Transactivation Assay without AIME metabolic competence (ERTA luciferase; metabolism negative), Deisenroth Lab (AID 2284025; active means hit-call score of the fitted dose curve at least 0.9, where 1 is the maximum). The method, boiled down:
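VM7Luc4E2 breast cells, luciferase read 24 h after dosing with medium pre-incubated 2 h on alginate-water lids (metabolism negative). 10-point series 0.002–200 uM, single technical replicate, n≥4; fit relative to 17beta-estradiol.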

The nature of test [3]: CCTE_Shafer_MEA_acute_burst_percentage_std: CCTE's Neural Acute Assay for Standard Deviation of Burst Percentage, Shafer Lab (AID 2284018).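 Further: fitted in the negative direction so actives lower burst percentage SD.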 Put shortly: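 Primary rat cortical neurons on 16-electrode MEA wells were recorded 40 min at baseline (DIV 13 or 15), then 40 min after compound (0.03-40 uM), at 37 C. Well value is SD across electrodes of spikes-in-bursts/total spikes; endpoint is percent change, DMSO-referenced.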

Test [4] can be described thus: CCTE_Shafer_MEA_acute_per_network_burst_spike_number_mean: CCTE's Neural Acute Assay for Average Number of Spikes in a Network Burst, Shafer Lab (AID 2284019).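 On AC50: curve fitted for loss of signal so actives reduce spikes per network burst.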 Put shortly: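 Primary rat cortical neurons on 16-electrode MEA wells, DIV 13 or 15, 37 C; 40-min baseline then 40-min recording with compound (0.03-40 uM). Spikes per network burst (total spikes/number of bursts) expressed as percent change from baseline, DMSO reference.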

Test [5] is described as follows: CCTE_Shafer_MEA_acute_per_network_burst_spike_number_std: CCTE's Neural Acute Assay for Standard Deviation of Number of Spikes in a Network Burst, Shafer Lab (AID 2284020).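 Further: fitted for decrease in spike-number SD versus DMSO so actives lower it.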 The method, boiled down: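 Primary rat cortical neurons on 48-well MEAs (16 electrodes/well) recorded at DIV 13 or 15: 40-min baseline, then 40 min with compound (0.03-40 uM), 37 C. Value is percent change in SD of spikes per network burst, relative to DMSO.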

Test [6] is described as follows: CCTE_Shafer_MEA_acute_per_network_burst_electrodes_number_mean: CCTE's Neural Acute Assay for Mean Number of Electrodes in a Network Burst, Shafer Lab (AID 2284021).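 Further: curves fitted for decreases only so hits reduce electrodes per burst.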 The method, boiled down: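 Rat primary cortical neurons on 16-electrode MEA wells were recorded 40 min at baseline on DIV 13 or 15, then 40 min after compound (0.03-40 uM), at 37 C. Value is percent change per well, fitted in loss direction versus DMSO.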

Test [7] in a line: CCTE_Shafer_MEA_acute_network_burst_percentage: CCTE's Neural Acute Assay for Percentage of Network Bursts, Shafer Lab (AID 2284022).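 Further: curves fitted for loss so actives lower network burst percentage.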 Put shortly: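 Primary rat cortical neurons on 16-electrode MEA wells, treated on DIV 13 or 15 with compound (0.03-40 uM); 40-min baseline and 40-min post-exposure recordings at 37 C. Value is percent change in spikes within network bursts versus baseline, DMSO negative control.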

Test [8] in a line: CCTE_Shafer_MEA_acute_cross_correlation_HWHM: CCTE's Neural Acute Assay for Cross Correlation at Half Width at Half Maximum, Shafer Lab (AID 2284026).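 Further: hits are a decrease in cross-correlogram half width relative to DMSO.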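 On outcome: spontaneous network firing of rat primary cortical neurons on multiwell microelectrode arrays.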 The method, boiled down: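 Primary rat cortical neurons on 16-electrode MEA wells; 40-min baseline on DIV 13 or 15, then 40-min recording with compound (0.03-40 uM) at 37 C. HWHM of spike cross-correlogram expressed as percent change from baseline per well, DMSO reference.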

Test [9] is described as follows: CCTE_Shafer_MEA_acute_synchrony_index: CCTE's Neural Acute Assay for Synchrony, Shafer Lab (AID 2284027).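 Further: fitted for loss of signal so actives lower synchrony relative to DMSO.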 Put shortly: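 Readout is percent change in the unitless network synchrony index (0 low, 1 high) between a 40-min baseline and a 40-min recording in compound. Cultures were primary rat cortical neurons on MEAs, treated at 0.03-40 uM on DIV 13 or 15.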
Test [10] can be described thus: CCTE_Shafer_MEA_acute_cross_correlation_area: CCTE's Neural Acute Assay for Area of Cross Correlation, Shafer Lab (AID 2284024).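 Further: area under pooled inter-electrode spike cross-correlation near zero lag as percent change from own baseline; curves fitted for loss of cross-correlation area so actives lower synchrony.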 The method, boiled down:
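Primary rat cortical neurons on 48-well MEA plates (16 electrodes/well) were recorded 40 min at baseline on DIV 13 or 15, then 40 min with compound (0.03-40 uM) at 37 C; cross-correlation area expressed as percent change from baseline.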

Regarding `c1ccc2ccccc2c1`, the call in [1] and in test [2] was inactive.
What is called AC50 is the midpoint of the concentration-response curve, whichever way the signal moves. On to `CN(C)c1ccc(C(=C2C=CC(=[N+](C)C)C=C2)c2ccc(N(C)C)cc2)cc1`, for which the AC50 was 2.72 µM (active) in test [3]; 2.78 µM (active) in test [5]; 2.27 µM (active) in [7]; 2.13 µM (active) in test [8]; 1.42 µM (active) in test [9]. The molecule was called inactive in test [4] and in test [6].
For `CCCCCCCCOC(=O)c1cc(O)c(O)c(O)c1`, the AC50 is 7.82 µM (active) in [3]; 7.51 µM (active) in test [5]; 8.24 µM (active) in test [6]; 9.35 µM (active) in [7]; 8.04 µM (active) in [8]; 8.07 µM (active) in test [9]. Besides, the molecule was classed as inactive in test [4].
As to `COc1cc(C(=O)NC2CCN(C)CC2)ccc1Nc1ncc2c(n1)N(C1CCCC1)CC(F)(F)C(=O)N2C`, the call in [3] and in test [10] was inactive. For the same molecule, the AC50 is 3.69 µM (active) in test [4]; 15.2 µM (active) in [5]; 5.23 µM (active) in [6]; 10.5 µM (active) in [7]; 30.1 µM (active) in test [8]; 18.6 µM (active) in [9].
For the molecule `CC(C)(C)c1cc(/C=C2\SC(N)=NC2=O)cc(C(C)(C)C)c1O`, the molecule was classed as inactive in [3], in test [4], in [5], in test [6], in test [7] and in test [10]. Further, the call in test [8] and in test [9] was inactive.
`NCc1cccc(C2CCN(C(=O)c3ccc(C#Cc4ccccc4F)o3)CC2)c1`: the molecule was classed as inactive in [3], in test [4] and in [10]. Moreover, the AC50 in [5] is 20 µM (active); in test [6], 20 µM (active); in test [7] it was 31.4 µM (active); in [8], 34.9 µM (active); in test [9], 28.6 µM (active).
On to `Cc1c2ccccc2c(C)c2c1ccc1ccccc12`, for which the AC50 in test [3] is 35.2 µM (active); in test [8] it was 26.3 µM (active); in test [9], 36.9 µM (active). Besides, the call in [4], in test [5], in test [6], in test [7] and in test [10] was inactive.
Take `COc1cccc([C@H](O)C2CCN(CCc3ccc(F)cc3)CC2)c1OC`: the molecule was called inactive in test [3], in test [4], in test [6], in [7], in test [10] and in test [9]. In addition, the values for the AC50 in test [5] and in test [8] were 6.88 µM (active) and 10.2 µM (active), respectively.
As for `CC[C@@H]1C[C@H](N(Cc2cc(C(F)(F)F)cc(C(F)(F)F)c2)C(C)=O)c2cc(C(F)(F)F)ccc2N1C(=O)OC(C)C`, the result in test [3], in test [4], in test [5], in [6], in test [7] and in test [10] was inactive. For the same molecule, in test [8], the call was inactive. Moreover, in [9], the half-maximal activity concentration (AC50) was 3.97 µM (active).
Take `O=C1O[C@H]([C@@H](O)CO)C(O)=C1O`: the molecule was classed as inactive in test [3], in [4], in test [5], in test [6], in test [7] and in test [10]. The outcome in test [8] and in [9] was inactive.
For the molecule `CC(O)CC(C)(C)O` (configuration not stated), the molecule was called inactive in [3], in [4], in [5], in test [6], in [7] and in test [10]. The molecule was called inactive in test [8] and in test [9].
`CN1C(=O)CC[C@H]1c1cccnc1`: the molecule was classed as inactive in test [3], in test [4], in test [5], in [6], in [7] and in [10]. For the same molecule, the call in test [8] and in test [9] was inactive.
As to `CCCCOC(=O)c1ccc(O)cc1`, the molecule was called inactive in test [3], in test [4], in test [5], in test [6], in test [7] and in test [10]. Also, the result in test [8] and in test [9] was inactive.
As for `O=C(O)c1ccccc1-n1cc(C(=O)O)c(=O)c2cc(Nc3c(F)cc(F)cc3Cl)c(Cl)cc21`, the molecule was classed as inactive in test [3], in [4], in test [5], in test [6], in test [7] and in test [10]. Moreover, the molecule was classed as inactive in test [8] and in test [9].
For `NC(=O)c1nc(-c2cccc(-c3cc(F)ccc3OCC(F)(F)C(F)(F)F)c2)n[nH]1`, the AC50 in test [3] was 2.16 µM (active); in test [4] it was 0.16 µM (active); in [5] it was 37.4 µM (active); in test [8] it was 8.29 µM (active); in test [9] it was 6.63 µM (active). For the same molecule, the outcome in test [6], in [7] and in test [10] was inactive.
As for `CN(C[C@@H](CC[N+]12CCC(C3CCCCC3)(CC1)CC2)c1ccc(Cl)c(Cl)c1)C(=O)c1cc(C(F)(F)F)cc(C(F)(F)F)c1`, the AC50 in [3] was 2.53 µM (active); in test [5], 8.89 µM (active); in test [6] it was 5 µM (active); in [7], 8.37 µM (active); in test [8], 8 µM (active); in test [9], 8.29 µM (active). Further, the molecule was called inactive in test [4] and in test [10].
Regarding `CO[C@H]1/C=C/O[C@@]2(C)Oc3c(C)c(O)c4c(O)c(c(/C=N/N5CCN(C)CC5)c(O)c4c3C2=O)NC(=O)/C(C)=C\C=C\[C@H](C)[C@H](O)[C@@H](C)[C@@H](O)[C@@H](C)[C@H](OC(C)=O)[C@@H]1C`, the outcome in test [3], in [5], in [6], in test [7], in test [10] and in test [9] was inactive. In addition, the AC50 in test [4] was 12.5 µM (active).
